From PubChem BioAssay (NCI)
Compounds without any hit were thinned out: in the full panel of roughly 83,000, 20% have a hit.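 Testing used 96-well plates and a 48-hour single-concentration exposure. Example: -40 means 40% of the starting cells died.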 Unmarked numbers belong to inactive results. Activity calls are given as the source filed them. The calls were made as follows: active = growth percent below 10; inactive = the rest.

Assays:
Assay in all cases: NCI-60 one-dose screen, 48 h (100 = growth as untreated, 0 = no growth, -100 = all killed)
Conditions in all cases: 10 µM unless noted
HCT-15 colon = test system: HCT-15 colon
HT29 colon = test system: HT29 colon
SNB-75 CNS = test system: SNB-75 CNS
SNB-19 CNS = test system: SNB-19 CNS
U251 CNS = test system: U251 CNS
PC-3 prostate = test system: PC-3 prostate
SK-MEL-5 melanoma = test system: SK-MEL-5 melanoma
UACC-62 melanoma = test system: UACC-62 melanoma
LOX IMVI melanoma = test system: LOX IMVI melanoma
SK-MEL-28 melanoma = test system: SK-MEL-28 melanoma
SK-MEL-2 melanoma = test system: SK-MEL-2 melanoma
EKVX NSCLC = test system: EKVX NSCLC
SN12C renal = test system: SN12C renal
UO-31 renal = test system: UO-31 renal
TK-10 renal = test system: TK-10 renal
ACHN renal = test system: ACHN renal
CAKI-1 renal = test system: CAKI-1 renal
A498 renal = test system: A498 renal
CCRF-CEM leukemia = test system: CCRF-CEM leukemia
MOLT-4 leukemia = test system: MOLT-4 leukemia

| SMILES | growth (HCT-15 colon) | growth (HT29 colon) | growth (SNB-75 CNS) | growth (SNB-19 CNS) | growth (U251 CNS) | growth (PC-3 prostate) | growth (SK-MEL-5 melanoma) | growth (UACC-62 melanoma) | growth (LOX IMVI melanoma) | growth (SK-MEL-28 melanoma) | growth (SK-MEL-2 melanoma) | growth (EKVX NSCLC) | growth (SN12C renal) | growth (UO-31 renal) | growth (TK-10 renal) | growth (ACHN renal) | growth (CAKI-1 renal) | growth (A498 renal) | growth (CCRF-CEM leukemia) | growth (MOLT-4 leukemia) |
| --- | --- | --- | --- | --- | --- | --- | --- | --- | --- | --- | --- | --- | --- | --- | --- | --- | --- | --- | --- | --- |
| COC(=O)CCCCCN=Cc1c(O)c(O)c(C(C)C)c2cc(C)c(-c3c(C)cc4c(C(C)C)c(O)c(O)c(C=NCCCCCC(=O)OC)c4c3O)c(O)c12 | 17.2% | 4.21% (active) | 46.9% | 20.6% | 3.85% (active) | 14% | 32.3% | 25% | 13.7% | 33% | 10.4% | 21.7% | 19.8% | 19.5% | 3.95% (active) | 15.5% | 55.6% | 35.1% | 18.1% | 13.6% |
| Cc1cnc(NC(=O)C(Cc2ccccc2)NC(=O)c2ccccc2)s1 (stereo not given) | 79.9% | 55% | 83.6% | 93.3% | 92.2% | 70.7% | 25.5% | 62.2% | 55.9% | 88.9% | 43.2% | 78.5% | 76.1% | 26.7% | 79.2% | 68% | 92.4% | 92.6% | 81.3% | 40.8% |
| CCCCn1c(=O)c(C2CNC(=O)c3ccccc3N2)cc2ccccc21 (stereo not given) | 101% | 103% | 84% | 91% | 98% | 106% | 102% | 88.4% | 97.3% | 102% | 106% | 103% | 85.7% | 93.1% | 109% | 98.2% | 85.8% | 88.7% | 110% | 46.4% |
| C/C(=C\c1csc(C)n1)[C@@H]1C[C@@H]2O[C@]2(C)CCC[C@H](C)[C@H](O)[C@@H](C)C(=O)C(C)(C)[C@@H](O)CC(=O)N1 | -93.4% (active) | -10.4% (active) | -19.4% (active) | -41.4% (active) | -100% (active) | -63.9% (active) | -89.9% (active) | -93.7% (active) | -100% (active) | -43.3% (active) | -46.7% (active) | -25.6% (active) | -81.1% (active) | -85.7% (active) | -68% (active) | -100% (active) | -88.4% (active) | -28.7% (active) | -80.7% (active) | -27.5% (active) |
| COc1ccc(/C=C/C(=O)/C=C/c2cc3ccc(Cl)cc3[nH]c2=O)cc1 | 87.4% | 80.6% | 76.2% | 80.9% | 53.3% | 76.1% | 98.6% | 72.1% | 48.5% | 103% | 94% | 84.7% | 85.7% | 75.7% | 124% | 88.6% | 93.2% | 92.7% | 56.8% | 65.3% |
| CCCCCCOc1ccc(C2(Cl)c3ccccc3N(C)c3ccccc32)cc1 | 44.7% | 35.1% | 63.3% | 47.1% | -8.78% (active) | 21.8% | 33.2% | 38.1% | -33.8% (active) | 24.5% | 42.3% | 58.5% | 52.4% | 67.8% | 76.7% | 61% | 61.7% | 86.6% | 89.2% | 74% |
| O=S(=O)(NCCCNc1cc(-c2cn(-c3ccccc3)nc2-c2cccc(O)c2)ccn1)c1ccc(Br)cc1 | -18.7% (active) | -24.4% (active) | 25.8% | 27.3% | 4.89% (active) | 4.26% (active) | -56.3% (active) | -5.16% (active) | -29.5% (active) | -36.2% (active) | -5.21% (active) | 30.5% | 16.5% | 3.1% (active) | 32.2% | 10.2% | 13% | 25.2% | 12.2% | -5.44% (active) |
